Measurements from the supplement of paper PMC13380429.

How the values were obtained:
[1] = tested on: Vero E6 infected with SARS-CoV-2; experiment: morphology score (similarity to uninfected cells); higher = more like uninfected cells; conditions: 24 h
[2] = tested on: Vero E6 infected with SARS-CoV-2; experiment: SARS-CoV-2 infection rate relative to infected DMSO; higher = more infection, active = 60 or less; conditions: 24 h

SMILES | morphology score [1] | SARS-CoV-2 infection rate [2]
COc1cc(/C=C(\C#N)C(N)=O)cc(CSc2nc3ccccc3s2)c1O [tyrphostin-AG-825] (10 µM) | -0.108 | 108% (inactive)
CC1=NN(c2ccccc2)C(=O)C1 [edaravone] (10 µM) | 0.127 | 101% (inactive)
O=C(OCC(O)CO)c1ccccc1Nc1ccnc2cc(Cl)ccc12 (centres undefined) [glafenine] (10 µM) | 0.535 | 83% (inactive)
O=C(O)c1ccccc1NCCc1ccccc1 [tromaril] (10 µM) | -0.0774 | 105% (inactive)
CN1CCN(c2nc(C3=C(c4c[nH]c5ccccc45)C(=O)NC3=O)c3ccccc3n2)CC1 [sotrastaurin] (10 µM) | 0.0619 | 119% (inactive)
Cc1cc(C)c(N(Cc2ccccc2)S(=O)(=O)c2ccc(OCCNC(=O)c3cc4ccccc4o3)cc2)c(C(=O)NO)c1 (0.833333 µM) | -0.0297 | 96% (inactive)
c1ccc2c(Cc3c[nH]c4ccccc34)c[nH]c2c1 [3,3'-diindolylmethane] (10 µM) | 0.0838 | 113% (inactive)
OCCCNc1cc(-c2ccnc(Nc3cccc(Cl)c3)n2)ccn1 (10 µM) | -0.158 | 98% (inactive)
NCCCCCC(=O)O [aminocaproic-acid] (10 µM) | 0.136 | 89.5% (inactive)
Cn1cc(-c2ccc3c(c2)CCN3C(=O)Cc2cccc(C(F)(F)F)c2)c2c(N)ncnc21 (0.833333 µM) | 0.029 | 92% (inactive)
Nc1ncnc2c1ncn2CCOCP(=O)(O)O [adefovir] (10 µM) | -0.0616 | 110% (inactive)
CCOC(=O)[N-]c1c[n+](N2CCOCC2)no1 [molsidomine] (10 µM) | 0.0533 | 102% (inactive)
Fc1ccc(C(c2ccccc2)(c2ccccc2F)n2ccnc2)cc1 (centres undefined) [flutrimazole] (10 µM) | 0.166 | 108% (inactive)
Cc1oc2nc3c(c(NC(=O)CN4CCCC4=O)c2c1C)CCCC3 (10 µM) | 0.0552 | 103% (inactive)
C[C@@H](CN(C)C)CN1c2ccccc2Sc2ccccc21 (racemic) [alimemazine] (0.833333 µM) | -0.144 | 105% (inactive)
[Cl][Ru-]([Cl])([Cl])[Cl].[Na+].c1ccc2[nH]ncc2c1.c1ccc2[nH]ncc2c1 (10 µM) | 0.443 | 43% (active)
C[C@@H]1O[C@@H](OC[C@H]2O[C@@H](Oc3c(-c4ccc(O)c(O)c4)oc4cc(O)cc(O)c4c3=O)[C@H](O)[C@@H](O)[C@@H]2O)[C@H](O)[C@H](O)[C@H]1O [rutin] (10 µM) | -0.197 | 112% (inactive)
Nc1c(S(=O)(=O)O)cc(Nc2cccc3ccccc23)c2c1C(=O)c1ccccc1C2=O (10 µM) | 0.145 | 112% (inactive)
O=C(O)CCCCC(=O)O [adipic-acid] (10 µM) | -0.0456 | 105% (inactive)
CC(C)C(=O)Oc1ccc(CO)cc1[C@H](CCN(C(C)C)C(C)C)c1ccccc1 [fesoterodine] (10 µM) | 0.096 | 108% (inactive)
O=S(=O)(O)Oc1ccc(C(c2ccc(OS(=O)(=O)O)cc2)c2ccccn2)cc1 [sodium-picosulfate] (10 µM) | 0.154 | 101% (inactive)
CC(NC(=O)c1ccccc1/N=C/c1c(O)ccc2ccccc12)c1ccccc1 (centres undefined) [sirtinol] (10 µM) | 0.0701 | 99% (inactive)
Clc1ccc(CSC(Cn2ccnc2)c2ccc(Cl)cc2Cl)cc1 (centres undefined) [sulconazole] (10 µM) | -0.0348 | 110% (inactive)
Cc1c(S(=O)(=O)O)oc2c1C(=O)C(=O)c1c-2ccc2c1CCCC2(C)C [sodium-tanshinone-II-A-sulfonate] (10 µM) | 0.0001 | 110% (inactive)
CO[C@H]1/C=C/O[C@@]2(C)Oc3c(C)c(O)c4c(O)c(c(/C=N/N5CCN(C)CC5)c(O)c4c3C2=O)NC(=O)/C(C)=C\C=C\[C@H](C)[C@H](O)[C@@H](C)[C@@H](O)[C@@H](C)[C@H](OC(C)=O)[C@@H]1C [rifampin] (0.833333 µM) | -0.0289 | 112% (inactive)
CNC(=O)[C@@H](c1ccccc1)N1CCc2cc(OC)c(OC)cc2[C@@H]1CCc1ccc(C(F)(F)F)cc1 [almorexant] (10 µM) | -0.0542 | 105% (inactive)
Cc1ccc(OCCSc2ncccn2)c(Br)c1 (10 µM) | 0.0756 | 104% (inactive)
